Screening data from PubChem BioAssay.
A selection: hits, their analogues and other compounds. The true share with any hit is near 8%.
HT1080 IDH1KD tx – qHTS for induction of synthetic lethality in tumor cells producing 2HG: qHTS for the HT-1080-IDH1KD cell line; HT-1080 IDH1 knockdown viability, ATP luminescence, 48 h; AID 686971, 2013; Potency, µM (top dose mostly 46.1 µM), without a hit: at the top dose activity, negative = toxicity, actives largely listed as cytotoxic; 360,000 tested, 2% active;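 also: 0% = DMSO wells and -100% = cell-free medium wells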
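Assay cells: HT-1080 with IDH1 knockdown, 750 per well, RPMI/5% FBS. Exposure: 48 h at 37 °C following 2 h pre-incubation. Read: CellTiter-Glo luminescence; fitted concentration-response, curve class assigned.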
KB-V1 MDR tox – qHTS assay for MDR1-selective chemotherapeutics: Primary screen using the drug-selected MDR subline cells KB-V1; KB-V1 MDR cells viability, CellTiter-Glo, 72 h; Potency, µM (highest dose often 46.1 µM), hits mostly cytotoxic; 400,000 tested, 3.4% active; AID 1347076, 2019; also: % is scaled to controls: 0 for no effect and ±100 for the full control effect; nearly all actives have a fitted effect of over 60% in size
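Following 72 h at 37 degrees C with compound, KB-V1 cell viability was read by CellTiter-Glo luminescence, medium being phenol-red-free DMEM plus 10% FBS; concentration-response parameters came from normalized, curve-fitted qHTS data.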
MCF10A rerep – A quantitative high throughput screen for small molecules that induce DNA re-replication in MCF 10a normal breast cells | MCF 10A DNA re-replication, Hoechst nuclear intensity, 48 h | Potency, µM (top dose mostly 46.1 µM), for inactives: at the top dose activity, positive = re-replication, most hits filed as activators | 350,000 tested, 2.9% active; also: % of control where 0% means no effect; nearly all actives have a fitted effect of over 50% in size
KB-3-1 tox – qHTS assay for MDR1-selective chemotherapeutics: Primary screen using the parental adenocarcinoma cell KB-3-1; 400,000 tested, 1.4% active; Potency, µM (highest dose often 46.1 µM), actives largely listed as cytotoxic; KB-3-1 viability, CellTiter-Glo ATP luminescence, 72 h; also: % is scaled to controls: 0 for no effect and ±100 for the full control effect; nearly all actives have a fitted effect of over 60% in size
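Cytotoxicity in the drug-sensitive parental line KB-3-1 was scored as loss of CellTiter-Glo luminescence following 72 h incubation with compound. Values come from curve fitting of normalized concentration-response data.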
HT1080NT lethal – qHTS for induction of synthetic lethality in tumor cells producing 2HG: qHTS for the HT-1080-NT fibrosarcoma cell line; HT-1080-NT fibrosarcoma viability, CellTiter-Glo ATP luminescence, 48 h; Potency, µM (doses to about 46.1 µM), without a hit: at the highest dose activity, negative = less viability, hits mostly cytotoxic; 360,000 tested, 1.6% active;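 also: NT is the 2HG producing partner of a matched IDH1 knockdown line; 0% = DMSO-treated cells and -100% = media-only wells without cells; nearly all actives have a fitted effect of over 55% in size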
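750 cells/well, RPMI + 5% FBS; 2 h settle, compound pin-transfer, 48 h at 37 degrees C. CellTiter-Glo 10 min RT, luminescence. Normalized to DMSO and media-only wells.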
SW480 rerep – A quantitative high throughput screen for small molecules that induce DNA re-replication in SW480 colon adenocarcinoma cells; SW480 DNA re-replication, Hoechst DNA content imaging, 48 h; Potency, µM (series often up to 46.1 µM), for the others: at the top dose re-replication activation, actives largely listed as activators; 340,000 tested, 1.8% active; AID 624297, 2012; also: % of control where 0% means no effect; nearly all actives have a fitted effect of over 55% in size
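First, 250 cells per well were seeded. Next, compound or vehicle (23 nL) was pinned in, plates sat 48 hr at 37 C. Finally Hoechst was added for 40 min before fluorescence scanning.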
The depositor's hits bear a star; i = inactive; u = inconclusive; x = no result shown; ! = not active in a repeat; [ ] = another dose, or the depositor's remark. Calls follow the shape of the dose curve; as a rule, active = well fitted curve in the direction sought with a large enough effect; inconclusive = small, poorly fitted or top-dose-only effect, or another doubt; inactive = no such curve, though single readings can be large; an effect the other way counts as inactive or inconclusive. Potency is read from the fitted curve at half-maximal effect.

SMILES | HT1080 IDH1KD tx | KB-V1 MDR tox | MCF10A rerep | KB-3-1 tox | HT1080NT lethal | SW480 rerep
CCOC(=O)c1[nH]c2ccc(F)cc2c1NC(=O)CN1CCN(C/C=C/c2ccccc2)CC1 | 25.9µM* | u | 14.6µM* | i | 20.6µM* | u
COc1ccccc1N1CCN(S(=O)(=O)c2ccc3nc(-c4ccccc4)[nH]c3c2)CC1 | -5.9% | u | 25.9µM*! | i | -5.8% | -4.2%
CC(=O)Nc1ccc(S(=O)(=O)N(C)c2ccc(OCC(=O)Nc3ccccc3C(C)=O)cc2)cc1 | -15.3% | u | u | i | -9.4% | 10.0%
Cn1nc(NC(=O)C(F)(F)F)c2ncc(-c3ccccc3)nc21 | -3.5% | 18.4µM* | x | i | -7.6% | x
Nc1nnc(CCC2CCCCC2)s1 | 0.0% | i | 2.7% | i | 9.0% | -1.2%
O=C(CCNS(=O)(=O)c1ccc(Cl)cc1)N1CCN(Cc2ccccc2)CC1 | 4.9% | u | -30.4% | i | 0.0% | -3.8%
CC(C)(C)NC(=O)C(c1ccc(-c2ccccc2)cc1)N(C[C@H]1CC[C@@H]([C@@H]2CC[C@H](CO)O2)O1)C(=O)c1ccc2ccccc2c1 (some centres not stated) | u | i | u | i | u | -11.9%
COc1c(Cl)cnn(-c2ccc(Cl)c(Cl)c2)c1=O | u | u | 23.1µM* | i | -27.2% | u
COC(=O)c1cc(S(=O)(=O)N2CCCCCC2)c[nH]1 | 1.0% | i | 2.7% | i | -3.0% | -5.4%
Cc1nn(C)c(C)c1N1C(=O)c2cccc3c(N)ccc(c23)C1=O | 5.2% | i | 13.4% | i | 10.2% | 5.2%
CC(=O)Nc1cc(C(=O)NCc2ccco2)ccc1Sc1ccc(F)cc1 | 6.4% | u | -11.6% | i | 3.9% | 1.3%
C=CCn1cnc2c(c1=O)c1nc3ccccc3nc1n2/N=C/c1cccc(OC)c1OC | u | 23.1µM* | 1.1% | i | 15.7% | -0.9%
CNC(=S)NCc1ccc2[nH]c3c(c2c1)CCCC3 | 4.1% | u | -4.5% | i | -19.5% | 0.9%
Cc1cc(N/N=C/c2ccc(O)cc2)c2cccc(C)c2n1 | u | i | u | i | u | u
NCCCN(Cc1ccc(Cl)c(Cl)c1)c1ccc(Br)cn1 | 11.2µM* | x | x | x | u | x
O=C(COc1ccccc1[N+](=O)[O-])Nc1cc(-c2nc3cc(Cl)ccc3o2)ccc1Cl | x | i | x | i | x | x
COc1ccc(CN(C)S(=O)(=O)c2nnc(NC(=O)c3cccc(OC)c3)s2)cc1 | -4.2% | u | u | i | -13.1% | -6.8%
CN(C)CCCNc1nc2cc(-c3cccc(C(F)(F)F)c3)sc2c(=O)n1C | u | i | x | i | u | x
CN(CCCC1CCCC1)C(=O)c1cc(COc2ccc(F)cc2F)on1 | 2.4% | x | u | x | 5.9% | 0.9%
C(=C\c1ccccc1)/CN1CCN(c2ncnc3c2oc2ccccc23)CC1 | u | 3.66µM* | 78.7% | u | u | 19.4%
Cc1ccn2c(NC3CCCCC3)c(-c3cccc(-c4cccc(Cl)c4)c3)nc2c1 | u | i | 20.6µM* | i | u | u
Cc1cc(C)c(NC(=O)c2cc(S(=O)(=O)NCCC3=CCCCC3)ccc2F)c(C)c1 | x | i | x | i | x | x
CCCCn1c(O)c(/C=C2\C=NN=C2c2ccccc2)sc1=S | -25.2% | i | 10.3µM* | i | -14.6% | u
Cc1ccc(C)c(OC(=O)CSc2nnc(CNC(=O)c3ccccc3)o2)c1 | x | i | x | i | x | x
CCOc1ccc(C(=O)N2CCN(c3ccccn3)CC2)cc1OCC | 3.6% | u | -0.3% | i | -0.9% | -1.9%
SMILES | HT1080 IDH1KD tx | KB-V1 MDR tox | MCF10A rerep | KB-3-1 tox | HT1080NT lethal | SW480 rerep
COc1ccccc1N1CCN(Cc2ccc(O)c3ncccc23)CC1 | 0.159µM* | u | u | 5.17µM* | 0.141µM* | u
O=c1[nH]c(CSc2ccccn2)nc2c1cnn2-c1ccccc1 | 1.1% | 20.6µM* | -0.8% | i | 0.4% | -3.7%
Cc1cccc(NC(=O)c2nc[nH]c2C(=O)N[C@@H](C)c2ccccc2)c1 | 14.6µM* | i | u | i | u | 0.1%
CCc1ccc(-c2nc(CSCC(=O)N3CCN(c4ccccn4)CC3)c(C)o2)cc1 | u | 18.4µM* | 49.8%[0.0737 µM] | u | 2.0% | 3.1%
O=[N+]([O-])c1ccc2nc(-c3ccc(Cl)cc3)n(OCc3ccccc3)c2c1 | 29.9% | i | 6.9% | i | 19.2% | -10.7%
Cc1nnc(N2CCN(C(=O)NC(C)C)CC2)c2nn(-c3ccccc3)c(C)c12 | x | i | x | i | x | x
COc1nc(-c2cccs2)cc(-c2ccc(C)cc2)c1C#N | u | 11.2µM* | u | 15.8µM* | u | 3.98µM*
Cc1ccc(O)c(C2=Nc3ccccc3N=C(c3cccs3)C2)c1 | -1.5% | 14.6µM* | 20.6µM* | u | -0.1% | 2.7%
COc1ccc(S(=O)(=O)N2CCCCCC2)cc1C(=O)Nc1ccc(C)cn1 | 5.1% | i | -11.8% | i | 10.9% | -78.6%
CCOc1ccc(-n2c(N)c(C(=O)NCc3ccco3)c3nc4ccccc4nc32)cc1 | u | u | 12.6µM* | i | u | u
CCOc1ccccc1N1CC(c2nc3ccccc3n2CCCOc2ccc(OC)cc2)CC1=O (configuration not stated) | x | u | x | i | x | x
COCCNC(=O)c1cc2c(c(-c3cccc(-c4cc5ccccc5o4)c3)n1)[C@H](CCO)N(S(=O)C(C)(C)C)C2 (some centres not stated) | u | 18.4µM* | x | i | u | x
Cc1ccc(NC(=O)CN2CCc3ccccc3C2)cc1S(=O)(=O)N1CCOCC1 | 1.2% | 8.2µM* | -5.4% | i | 1.1% | 8.3%
